# Laboratory results reported in PubChem BioAssay (Tox21).
# Inconclusive results are not listed. Where a call stands in place of a potency, no number is given. Calls of active or inactive are those of the source. Calls follow the shape of the dose curve; as a rule, active = well fitted cell-killing curve with a large enough effect in the repeat runs; inconclusive = weak or mixed curves, or effect the other way; inactive = flat fitted curve, though single readings scatter.
# Test: qHTS assay to identify small molecule that activate the aryl hydrocarbon receptor (AhR) signaling pathway - cell viability counter screen (AID 743086); also: nearly all actives have a fitted effect of over 45% in size
# Conditions: HepG2-AhR-luc viability, CellTiter-Fluor, 24 h; series mostly up to 70.3 µM
# Excerpt: U.S. Tox21 Program National Center for Advancing Translational Sciences [NCATS] NIH Chemical Genomics Center [NCGC] U.S. Environmental Protection Agency [EPA] National Institutes of Environmental Health Sciences [NIEHS] National Toxicology Program [NTP] U.S. Food and Drug Administration [FDA] Tox21 Assay overview: The Aryl hydrocarbon Receptor (AhR), a member of the family of basic helix-loop-helix transcription factors, is crucial to adaptive responses to environmental changes. AhR mediates cellular responses to environmental pollutants such as aromatic hydrocarbons through induction of phase I and II enzymes but also interacts with other nuclear receptor signaling pathways A cell based HepG2-AhR-luc assay (HG2L7.5c1 cell line, developed by Dr. Michael S. Denison, University of California at Davis) was used to assess the activation of AhR. HepG2 (human hepatocellular carcinoma) cells were stably transfected with an Ah receptor-responsive firefly luciferase reporter gene plasmid containing 20 dioxin responsive elements and luciferase reporter gene. Increased luciferase activity can be used to identify the compounds that induce AhR activation. The cytotoxicity of the compounds screened against the HepG2-AhR-luc cell line was tested in parallel by measuring the cell viability using CellTiter-Fluor assay in the same wells.
# Tox21 Assay Protocol Summary: 4000 cells in 5 uL/well were dispensed into white wall/solid bottom 1536-well plates using a Multidrop Combi (Thermo Fisher Scientific Inc., Waltham, MA) dispenser. After the assay plates were incubated at 37C for 5 h, 23 nL of compound or DMSO vehicle was transferred to the assay plates by a pintool station (Kalypsys, San Diego, CA). The plates were incubated at 37C for 24 hr. For cell viability measurement, 1 ul/well of CellTiter-Fluor reagent (Promega, Madison, WI) was added into the assay plates using a Flying Reagent Dispenser (FRD) (Aurora Discovery, CA),and then the assay plates were incubated at 37C for 30 min. The fluorescence intensity in the plates was measured using a ViewLux plate reader (PerkinElmer, Shelton, CT), followed by the addition of 4 uL of ONE-Glo Luciferase Assay reagent (Promega) using an FRD (Aurora Discovery). After the assay plates were incubated at room temperature for 30 min, luminescence intensity was measured using a ViewLux plate reader (Perkin Elmer).
# Potency is read from the fitted curve at half-maximal effect.
row,Structure (SMILES),Potency
1,CC1CCCO1 (stereo not given),inactive
2,CC(C)(C)NCC(O)COc1cccc2c1C[C@H](O)[C@H](O)C2 (stereo not given in full),inactive
3,CCCCCCOC(=O)CCCCC,inactive
4,Nc1ccn([C@H]2CS[C@@H](CO)O2)c(=O)n1,inactive
5,CCN(CC)CCOC(=O)C(c1ccccc1)c1ccccc1,inactive
6,O=c1[nH][nH]c(=O)c2cc([N+](=O)[O-])ccc12,inactive
7,SCCc1cnccn1,inactive
8,c1ccc(CCCc2ccncc2)cc1,inactive
9,COc1cc(NS(=O)(=O)c2ccc(N)cc2)nc(C)n1,inactive
10,Nc1ccc(S(=O)(=O)NCc2ccccc2)cc1,inactive
11,CC(=O)OCC(C)C,inactive
12,CC(=O)OCCC1CCCCC1,inactive
13,CC(C)Cc1ccc(CC(=O)O)cc1,inactive
14,CC/C=C\C/C=C\C/C=C\CCCCCCCC(=O)OCC,inactive
15,COC1CCC=CO1 (stereo not given),inactive
16,O=[N+]([O-])c1ccc2ncccc2c1,inactive
17,COc1ccc2nc(S(=O)Cc3ncc(C)c(OC)c3C)[nH]c2c1 (stereo not given),inactive
18,Oc1ccc2c(c1)Cc1ccccc1-2,inactive
19,CC(C(=O)O)c1ccc(C(=O)c2cccs2)cc1 (stereo not given),inactive
20,C1=CCC2CC=CC2C1 (stereo not given),inactive

row,Structure (SMILES),Potency
1,CCCCCCCCCCCCCOS(=O)(=O)O,inactive
2,COC(CC(C)CCCC(C)(C)O)OC (stereo not given),inactive
3,CCC(Cl)CC(Cl)C(Cl)C(Cl)C(Cl)C(C)Cl (stereo not given),inactive
4,CC(=O)OC(C)C[N+](C)(C)C (stereo not given),inactive
5,COc1ccc(/C=C/C(=O)c2ccc(OC)cc2OC)cc1,inactive
6,CC[C@H]1OC(=O)[C@H](C)[C@@H](O[C@H]2C[C@@](C)(OC)[C@@H](O)[C@H](C)O2)[C@H](C)[C@@H](O[C@@H]2O[C@H](C)C[C@H](N(C)C)[C@H]2O)[C@](C)(O)C[C@@H](C)C(=O)[C@H](C)[C@@H](O)[C@]1(C)O,inactive
7,CCOC(=O)c1c(N)sc2c1CCN(Cc1ccccc1)C2,inactive
8,[Cl][Nd]([Cl])[Cl],inactive
9,CC(O)Cn1cnc2c1c(=O)n(C)c(=O)n2C (stereo not given),inactive
10,CC[C@@H](CO)NCCN[C@@H](CC)CO,inactive
11,CCCCCCCCCCCSCC(=O)O,inactive
12,COc1cc(OC)c2ccc(=O)oc2c1,inactive
13,COc1cc(S(=O)(=O)Nc2ccccc2)c(OC)cc1N,inactive
14,CC1CCC(C(C)CS)CC1S (stereo not given),inactive
15,CCC(CO)(CO)CO,inactive
16,O=NN(CCCl)C(=O)NCCCl,inactive
17,Cc1c(C2(c3cc(Br)c(O)c(Br)c3C)OS(=O)(=O)c3ccccc32)cc(Br)c(O)c1Br,10.5 µM (active)
18,O=C1[C@@H]2[C@H]3CC[C@H](C3)[C@@H]2C(=O)N1CCCCN1CCN(c2ncccn2)CC1,inactive
19,CC(C)(C)C1(CCc2ccc(Cl)cc2)CO1 (stereo not given),inactive
20,c1ccc(CNc2ncnc3c2ncn3C2CCCCO2)cc1 (stereo not given),inactive
